Test results published in PubChem BioAssay (Tox21).
Results filed as inconclusive are left out. Where a call stands in place of a potency, no number is given. The source made the active and inactive calls. Unless noted, calls come from the whole dose curve; as a rule, active = well fitted curve in the direction sought with a large enough effect in the repeat runs; inconclusive = weak or mixed curves; inactive = no such curve, though single readings can be large; an effect the other way counts as inactive or inconclusive.

How the values were obtained:
[1] = qHTS assay to identify small molecule agonists of the RXR signaling pathway - cell viability counter screen (AID 1159529); note: nearly all actives have a fitted effect of over 50% in size; note: potency is the fitted concentration of half-maximal effect
Method in brief: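 Luminescence from CellTiter-Glo (30 min, RT) measured viability in the same wells as the beta-lactamase reporter readout. Cells: GeneBLAzer RXR-alpha HEK 293T, 2% charcoal-stripped FBS. Compound exposure 16 hr, 37 C.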

[2] = qHTS assay to identify small molecule antagonists of the retinoid acid receptor (RAR) signaling pathway - cell viability counter screen (AID 1159551); note: nearly all actives have a fitted effect of over 35% in size; note: potency is the fitted concentration of half-maximal effect
Method in brief: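 Cells (C3RL4) are plated, incubated overnight, dosed with compound in DMSO, then given retinol at 1 uM final. After 6 h at 37 C, CellTiter-Glo is added and luminescence read following 30 min at room temperature.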

[3] = qHTS assay to identify small molecule antagonists of the retinoic acid receptor (RAR) signaling pathway (AID 1159552; note: nearly all actives have a fitted effect of over 50% in size; note: potency is the fitted concentration of half-maximal effect)
Method in brief: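 Luminescence from a RARE luciferase reporter in C3RL4 cells served as read-out. Cells received compounds together with 1 uM final retinol and incubated 6 hr at 37 C before detection reagent was added for 30 min at room temperature.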

[4] = qHTS assay to identify small molecule agonists of the retinoic acid receptor (RAR) signaling pathway (AID 1159553)
Method in brief: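 Seed C3RL4 reporter cells at 1,000 per well and incubate overnight at 37 C. Add compounds in DMSO, incubate 6 hr. Add luciferase reagent, wait 30 min at room temperature, read luminescence.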

[5] = qHTS assay to identify small molecule antagonists of the estrogen related receptor (ERR) signaling pathway from Tox21 library - cell viability counter screen (AID 1224834); note: nearly all actives have a fitted effect of over 30% in size; note: potency is the fitted concentration of half-maximal effect
Method in brief: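 ERR cells, 2,000/well; 6 h settle at 37 C/5% CO2; pin-tool compound transfer in DMSO; 17.5 h at 37 C; CellTiter-Fluor, 30 min; fluorescence intensity.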

[6] = biological target: Luciferin 4-monooxygenase (Photinus pyralis) (UniProt P08659); assay: qHTS assay to identify small molecule inhibitors of firefly luciferase (AID 1224835); note: series mostly up to about 120 µM; nearly all actives have a fitted effect of over 25% in size
Method in brief: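 Inhibition of purified Photinus luciferase is measured by luminescence. Substrate levels (D-luciferin, ATP) sit at their KM values. Each compound is tested in a concentration series.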

[7] = qHTS assay to identify small molecule agonists of the constitutive androstane receptor (CAR) signaling pathway - cell viability counter screen (AID 1224836); note: series mostly up to about 92 µM; nearly all actives have a fitted effect of over 45% in size
Method in brief: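 Viability read-out: CellTiter-Fluor fluorescence after 23 h compound exposure at 37 C/5% CO2 in double-stable HepG2-CYP2B6-hCAR cells, with PK11195 present at 0.75 uM final; compounds tested in 15-point titration.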

[8] = qHTS assay to identify small molecule antagonists of the constitutive androstane receptor (CAR) signaling pathway - cell viability counter screen (AID 1224837); note: nearly all actives have a fitted effect of over 45% in size; note: potency is the fitted concentration of half-maximal effect
Method in brief: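 Viability was measured with CellTiter-Fluor in a HepG2 line carrying stably transfected hCAR and a CYP2B6-2.2kb construct. Cells were exposed for 23 hr at 37 C to 15 compound concentrations with 50 nM CITCO as agonist.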

[9] = qHTS assay to identify small molecule antagonists of the estrogen related receptor signaling pathway with the pleiotropic PPARgamma coactivator (PGC) from Tox21 10K library - cell viability counter screen (AID 1224840; active = well fitted cell-killing curve with a large enough effect in the repeat runs, not every such curve was filed as active; note: nearly all actives have a fitted effect of over 40% in size)
Method in brief: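 Multiplexed viability counter screen in the PGC/ERR cell line: cells treated with DMSO-dissolved compounds for 17.5 hours at 37 C, then viability measured as CellTiter-Fluor fluorescence.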

[10] = biological target: Nuclear receptor subfamily 1 group I member 3 (Homo sapiens) (UniProt Q14994); assay: qHTS assay to identify small molecule agonists of the constitutive androstane receptor (CAR) signaling pathway (AID 1224839); note: nearly all actives have a fitted effect of over 15% in size; note: potency is the fitted concentration of half-maximal effect
Method in brief: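 Luminescence read-out (ONE-Glo, 30 min, room temperature) from double-stable HepG2-CYP2B6-hCAR cells exposed 24 h to 15-point compound series in presence of 0.75 uM PK11195 final.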

[11] = biological target: Nuclear receptor subfamily 1 group I member 3 (Homo sapiens) (UniProt Q14994); assay: qHTS assay to identify small molecule antagonists of the constitutive androstane receptor (CAR) signaling pathway (AID 1224838);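 note: HepG2 cells stably expressing hCAR with CYP2B6 luciferase reporter stimulated by CITCO; nearly all actives have a fitted effect of over 40% in size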
Method in brief: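 Antagonist mode used CITCO at a final 50 nM to activate CAR in human hepatoma HepG2 cells carrying stable hCAR and a 2.2 kb CYP2B6 promoter-luciferase construct. Compounds were tested at 15 concentrations over 24 h, with luminescence as the end point.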

[12] = biological target: Retinoic acid receptor RXR-alpha (Homo sapiens) (UniProt P19793); assay: qHTS assay to identify small molecule agonists of the RXR signaling pathway (AID 1159527; calls by dose curve; note: nearly all actives have a fitted effect of over 35% in size)
Method in brief: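 Agonist mode; 9-cis retinoic acid positive control. HEK 293T UAS-bla reporter cells, 2% charcoal-stripped FBS, 16 hr compound exposure at 37 C/5% CO2. LiveBLAzer B/G FRET substrate 2 hr RT; ex 405, em 460/530 nm.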

[13] = qHTS assay to identify small molecule antagonists of the estrogen related receptor signaling pathway with the pleiotropic PPARgamma coactivator (PGC) from Tox21 10K library (AID 1224841; call rule not given here; note: actives are mostly falling curves and most rising ones were filed inactive; nearly all actives have a fitted effect of over 50% in size; note: potency is the fitted concentration of half-maximal effect)
Method in brief: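 Steps: plate 2,000 PGC/ERR cells per well; incubate 6 h at 37 C with 5% CO2; transfer compounds from DMSO stocks by pin tool; incubate 18 h at 37 C; add One-Glo; measure luminescence 30 min later.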

[14] = qHTS assay to identify small molecule agonists of the estrogen related receptor signaling pathway with the pleiotropic PPARgamma coactivator (PGC) from Tox21 10K library (AID 1224842); note: nearly all actives have a fitted effect of over 15% in size
Method in brief: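 Luminescence from One-Glo (30 min, room temperature) measured after PGC/ERR cells had 18 h at 37 C with pinned compound (23 nL in DMSO). Cells had been seeded at 2,000 per well and pre-incubated 6 h.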

[15] = biological target: Thyrotropin receptor (Homo sapiens) (UniProt P16473); assay: qHTS assay to identify small molecule agonists of the thyroid stimulating hormone receptor (TSHR) signaling pathway (AID 1224843; calls by dose curve; note: nearly all actives have a fitted effect of over 45% in size; note: potency is the fitted concentration of half-maximal effect)
Method in brief: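 A cell-based cAMP HTRF format was run in TSHR-transfected HEK293 cells, 800 per well. Treatment: 30 min, room temperature. Detection: 1 h with labelled cAMP and anti-cAMP cryptate. Concentration-response over 15 points, three replicates.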

Chain of Luciferin 4-monooxygenase (Photinus pyralis) (P08659 whole entry, looked up): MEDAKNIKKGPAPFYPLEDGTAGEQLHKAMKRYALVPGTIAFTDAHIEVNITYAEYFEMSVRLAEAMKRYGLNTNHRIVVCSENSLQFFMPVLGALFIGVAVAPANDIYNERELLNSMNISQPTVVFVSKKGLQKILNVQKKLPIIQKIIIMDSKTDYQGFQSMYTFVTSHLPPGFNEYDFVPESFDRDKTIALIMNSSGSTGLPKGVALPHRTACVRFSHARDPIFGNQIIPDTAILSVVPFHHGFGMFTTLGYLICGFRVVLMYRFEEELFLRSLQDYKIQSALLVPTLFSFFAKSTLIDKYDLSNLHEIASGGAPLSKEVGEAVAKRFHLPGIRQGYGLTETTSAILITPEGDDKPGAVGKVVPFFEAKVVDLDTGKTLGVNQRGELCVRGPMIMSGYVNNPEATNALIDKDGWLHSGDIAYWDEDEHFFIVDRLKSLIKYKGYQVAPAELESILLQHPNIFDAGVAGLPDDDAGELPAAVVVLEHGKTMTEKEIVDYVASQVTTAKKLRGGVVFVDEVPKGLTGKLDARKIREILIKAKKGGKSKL
Chain of Nuclear receptor subfamily 1 group I member 3 (Homo sapiens) (Q14994 whole entry, looked up): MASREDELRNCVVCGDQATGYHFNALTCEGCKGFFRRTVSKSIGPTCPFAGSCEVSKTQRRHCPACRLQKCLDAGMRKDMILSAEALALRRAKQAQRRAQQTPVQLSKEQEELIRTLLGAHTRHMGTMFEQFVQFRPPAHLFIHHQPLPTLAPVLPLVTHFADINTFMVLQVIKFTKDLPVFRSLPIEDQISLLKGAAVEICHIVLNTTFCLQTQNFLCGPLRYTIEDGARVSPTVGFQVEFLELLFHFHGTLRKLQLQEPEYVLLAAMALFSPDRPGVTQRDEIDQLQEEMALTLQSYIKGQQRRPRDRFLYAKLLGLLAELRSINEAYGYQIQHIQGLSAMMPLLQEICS
Chain of Thyrotropin receptor (Homo sapiens) (P16473 whole entry, looked up): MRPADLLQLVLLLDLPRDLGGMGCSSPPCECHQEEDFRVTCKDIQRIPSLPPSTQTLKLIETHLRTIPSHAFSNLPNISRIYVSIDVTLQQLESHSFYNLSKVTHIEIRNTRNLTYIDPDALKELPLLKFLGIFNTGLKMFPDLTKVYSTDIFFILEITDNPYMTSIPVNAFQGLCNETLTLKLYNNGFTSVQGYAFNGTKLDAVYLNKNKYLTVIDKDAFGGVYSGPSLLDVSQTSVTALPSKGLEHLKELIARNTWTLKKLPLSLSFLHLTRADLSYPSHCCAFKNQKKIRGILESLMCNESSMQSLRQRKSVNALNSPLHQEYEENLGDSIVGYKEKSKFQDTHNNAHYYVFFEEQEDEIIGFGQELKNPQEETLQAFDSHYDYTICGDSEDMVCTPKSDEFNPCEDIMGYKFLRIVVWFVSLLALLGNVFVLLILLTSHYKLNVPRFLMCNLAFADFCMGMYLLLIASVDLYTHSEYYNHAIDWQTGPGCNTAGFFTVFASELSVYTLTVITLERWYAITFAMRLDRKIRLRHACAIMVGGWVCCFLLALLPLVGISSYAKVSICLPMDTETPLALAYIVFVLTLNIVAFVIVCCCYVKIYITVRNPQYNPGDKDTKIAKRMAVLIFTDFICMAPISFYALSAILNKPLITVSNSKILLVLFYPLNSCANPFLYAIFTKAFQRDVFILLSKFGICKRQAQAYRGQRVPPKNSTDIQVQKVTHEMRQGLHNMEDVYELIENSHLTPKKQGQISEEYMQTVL
Chain of Retinoic acid receptor RXR-alpha (Homo sapiens) (P19793 whole entry, looked up): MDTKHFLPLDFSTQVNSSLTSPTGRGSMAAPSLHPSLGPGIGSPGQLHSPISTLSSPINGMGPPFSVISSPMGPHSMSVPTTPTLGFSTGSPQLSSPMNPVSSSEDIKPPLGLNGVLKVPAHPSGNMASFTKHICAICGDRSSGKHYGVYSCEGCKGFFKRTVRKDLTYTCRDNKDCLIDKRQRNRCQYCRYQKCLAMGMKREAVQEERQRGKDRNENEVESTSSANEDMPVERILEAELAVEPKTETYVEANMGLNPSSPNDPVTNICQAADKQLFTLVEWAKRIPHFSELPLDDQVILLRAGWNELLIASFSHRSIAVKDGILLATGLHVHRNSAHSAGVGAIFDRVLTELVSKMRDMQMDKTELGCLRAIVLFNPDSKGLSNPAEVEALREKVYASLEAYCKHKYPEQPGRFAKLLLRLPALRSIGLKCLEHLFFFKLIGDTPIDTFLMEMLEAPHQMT

SMILES | Potency [1] | Potency [2] | Potency [3] | Potency [4] | Potency [5] | Potency [6] | Potency [7] | Potency [8] | Potency [9] | Potency [10] | Potency [11] | Potency [12] | Potency [13] | outcome [14] | Potency [15]
O=[N+]([O-])c1ccc2c3c(cccc13)CC2 | inactive | inactive | inactive | inactive | inactive | inactive | inactive | inactive | inactive | – | – | – | – | – | –
CC(C)CC#N | inactive | inactive | inactive | inactive | inactive | inactive | inactive | inactive | inactive | – | – | – | – | – | –
CCOP(=S)(OCC)SCSc1ccc(Cl)cc1 | inactive | inactive | inactive | inactive | inactive | inactive | inactive | inactive | inactive | 27.3 µM (active) | – | – | – | – | –
COc1cc2c(cc1OC)[C@@]13CCN4CC5=CCO[C@H]6CC(=O)N2[C@H]1[C@H]6[C@H]5C[C@H]43 | inactive | inactive | inactive | inactive | inactive | inactive | inactive | inactive | – | – | inactive | – | – | – | –
Cc1ccccc1CO[C@@H]1C[C@@]2(C(C)C)CC[C@]1(C)O2 | – | – | – | inactive | inactive | inactive | inactive | inactive | inactive | inactive | – | inactive | – | – | –
[As]#[In] | inactive | inactive | inactive | – | inactive | inactive | inactive | inactive | inactive | – | – | – | inactive | inactive | inactive
CCOP(=S)(OCC)Oc1ncn(-c2ccccc2)n1 | inactive | inactive | inactive | – | inactive | – | inactive | inactive | inactive | 30.6 µM (active) | inactive | – | – | – | –
COC(=O)C(C)Oc1ccc(Oc2ccc(Cl)cc2Cl)cc1 (stereo not given) | inactive | inactive | inactive | – | inactive | inactive | inactive | – | inactive | inactive | inactive | – | inactive | inactive | –
O=[N+]([O-])c1cccc(O)c1 | inactive | inactive | – | inactive | inactive | inactive | inactive | inactive | inactive | inactive | inactive | – | – | – | inactive
COc1cc(C[C@@H](C)N)c(OC)cc1C | inactive | inactive | – | – | inactive | inactive | inactive | inactive | inactive | inactive | inactive | – | inactive | inactive | inactive
NC(=S)C(N)=S | inactive | inactive | inactive | inactive | – | inactive | inactive | inactive | inactive | – | inactive | – | – | inactive | –
N#CCNCC#N | inactive | inactive | – | – | inactive | inactive | inactive | inactive | inactive | inactive | inactive | – | inactive | – | inactive
O=c1oc2ccccc2c(O)c1C1CCCc2ccccc21 (stereo not given) | inactive | inactive | inactive | inactive | inactive | – | inactive | inactive | inactive | inactive | inactive | – | 54.5 µM (active) | – | –
C=CCC1=C(C)[C@@H](OC(=O)[C@@H]2[C@@H](C=C(C)C)C2(C)C)CC1=O | 21.9 µM (active) | 54.5 µM (active) | 27.3 µM (active) | inactive | – | inactive | – | inactive | – | 24.3 µM (active) | inactive | – | – | – | –
O=C(Nc1ccccc1)c1ccccc1I | inactive | inactive | inactive | – | inactive | inactive | inactive | inactive | inactive | 61.1 µM (active) | inactive | – | – | – | inactive
O=[N+]([O-])c1cccc2c([N+](=O)[O-])cccc12 | inactive | inactive | – | inactive | 61.4 µM (active) | inactive | – | – | – | – | inactive | – | 34.6 µM (active) | inactive | inactive
[Cl][Sn]([Cl])([Cl])[Cl] | inactive | inactive | – | – | inactive | inactive | inactive | inactive | inactive | inactive | inactive | – | – | – | –
CCCCOC(=O)[C@@H](C)Oc1ccc(Oc2ccc(C#N)cc2F)cc1 | inactive | inactive | – | – | inactive | inactive | inactive | inactive | inactive | inactive | inactive | – | inactive | inactive | –
N#Cc1ccncc1 | inactive | inactive | inactive | inactive | inactive | inactive | inactive | inactive | – | – | – | – | inactive | inactive | –
CC1(C)COP(Oc2ccccc2)OC1 | inactive | inactive | inactive | inactive | – | inactive | inactive | inactive | – | inactive | inactive | – | inactive | – | inactive
O=C(Nc1ccccc1)N(Cc1ccc(Cl)cc1)C1CCCC1 | inactive | inactive | – | inactive | 48.6 µM (active) | inactive | – | 61.1 µM (active) | – | – | – | – | – | – | 48.6 µM (active)
CCC/C(=N\OCC)C1=C(O)CC(CC(C)SCC)CC1=O (stereo not given) | inactive | inactive | inactive | – | inactive | inactive | inactive | inactive | inactive | – | inactive | – | – | – | –
CCOC(=O)NC(=S)Nc1ccccc1NC(=S)NC(=O)OCC | inactive | inactive | inactive | – | inactive | inactive | inactive | inactive | inactive | – | – | – | inactive | inactive | –
CC(=O)CC(c1ccc(Cl)cc1)c1c(O)c2ccccc2oc1=O (stereo not given) | inactive | inactive | inactive | inactive | inactive | inactive | inactive | – | inactive | – | – | – | – | – | inactive
